What was measured:
[1] = tested on: Vero E6 infected with SARS-CoV-2; assay: morphology score (similarity to uninfected cells); higher = more like uninfected cells; details: 24 h
[2] = tested on: Vero E6 infected with SARS-CoV-2; assay: SARS-CoV-2 infection rate relative to infected DMSO; higher = more infection, active = 60 or less; details: 24 h

Structure (SMILES)	morphology score [1]	SARS-CoV-2 infection rate [2]
CCCCOc1nc(N)c2c(n1)N(Cc1cccc(CN3CCCC3)c1)CC(=O)N2 (10 µM)	-0.135	106% (inactive)
CCCCN1CCC(CCC(=O)c2cc(Cl)c(N)cc2OC)CC1 (10 µM)	0.237	95% (inactive)
CC(=O)Nc1ccccc1 [acetanilide] (10 µM)	0.174	102% (inactive)
O=c1ccc2cc3ccoc3cc2o1 [psoralen] (10 µM)	-0.0337	108% (inactive)
CN(C)c1ccc(/C=C2\C(=O)Nc3ccccc32)cc1 (10 µM)	0.175	101% (inactive)
CCC(=N\O)/C(C)=C/c1ccc(F)cc1 (10 µM)	0.0411	110% (inactive)
CCS(=O)(=O)N1CCC([C@@H](C)n2c(C)c(C(=O)NCc3c(OC)cc(C)[nH]c3=O)c3ccccc32)CC1 (10 µM)	-0.000259	102% (inactive)
NC(=O)c1cc([N+](=O)[O-])cc([N+](=O)[O-])c1 [nitromide] (10 µM)	0.265	83.5% (inactive)
O=C(CNC(=O)c1cccc(C(F)(F)F)c1)N[C@@H]1CCN(Cc2ccc(Cl)cc2)C1 [teijin-compound-1] (10 µM)	-0.116	103% (inactive)
CN1[C@@H]2CC[C@H]1C[C@@H](OC(c1ccc(F)cc1)c1ccc(F)cc1)C2 [3-alpha-bis-(4-fluorophenyl)-methoxytropane] (10 µM)	0.266	73% (inactive)
Clc1ccc(C(OCCN2CCCCC2)c2ccccc2)cc1 (stereo not given) [cloperastine] (10 µM)	0.412	75.5% (inactive)
COc1cc(Br)c(Nc2nc(-c3c(C)nc4ncccn34)cs2)c(Br)c1 (10 µM)	-0.31	114% (inactive)
COc1cc2c(cc1OC)CN(CCc1ccc(NC(=O)c3cc(OC)c(OC)cc3NC(=O)c3cnc4ccccc4c3)cc1)CC2 [tariquidar] (10 µM)	-0.0369	108% (inactive)
Cn1ncc(Cl)c1-c1cc(C(=O)N[C@H](CN)Cc2cccc(F)c2)sc1Cl (10 µM)	0.197	107% (inactive)
Cc1c(O)c(=O)ccn1C [deferiprone] (10 µM)	-0.123	98% (inactive)
CC1(N)CCN(c2cnc(-c3cccc(Cl)c3Cl)c(N)n2)CC1 (0.833333 µM)	0.0281	112% (inactive)
CC(NC(=O)c1ccccc1/N=C/c1c(O)ccc2ccccc12)c1ccccc1 (stereo not given) [sirtinol] (10 µM)	0.0701	99% (inactive)
COc1cc(Br)c(S(=O)(=O)Nc2ccc(Cl)c(O[C@@H]3CCN(C)C3)c2)cc1OC (10 µM)	-0.105	102% (inactive)
CCCN(CCC)C(=O)C(CCC(=O)OCCCN1CCN(CCOC(=O)Cc2c(C)n(C(=O)c3ccc(Cl)cc3)c3ccc(OC)cc23)CC1)NC(=O)c1ccccc1 (stereo not given) [proglumetacin] (10 µM)	0.0923	99.5% (inactive)
O=C1c2ccccc2C(=O)c2ccccc21 [anthraquinone] (10 µM)	0.166	103% (inactive)

Structure (SMILES)	morphology score [1]	SARS-CoV-2 infection rate [2]
CCOC(=O)CCC(=O)O[C@H]1[C@H](O[C@@H]2[C@@H](C)[C@H](O[C@H]3C[C@@](C)(OC)[C@@H](O)[C@H](C)O3)[C@@H](C)C(=O)O[C@H](CC)[C@@](C)(O)[C@H](O)[C@@H](C)C(=O)[C@H](C)C[C@@]2(C)O)O[C@H](C)C[C@@H]1N(C)C [erythromycin-ethylsuccinate] (10 µM)	-0.215	118% (inactive)
CC(C)=CCC[C@](C)(O[C@@H]1O[C@H](CO)[C@@H](O)[C@H](O)[C@H]1O)[C@H]1CC[C@]2(C)[C@@H]1[C@H](O)C[C@@H]1[C@@]3(C)CC[C@H](O[C@@H]4O[C@H](CO)[C@@H](O)[C@H](O)[C@H]4O[C@@H]4O[C@H](CO)[C@@H](O)[C@H](O)[C@H]4O)C(C)(C)[C@@H]3CC[C@]12C [ginsenoside-RD] (10 µM)	0.0521	102% (inactive)
Oc1ccc(Cl)c2c1CCC2 [chlorindanol] (10 µM)	0.109	102% (inactive)
O=C(Oc1cccc2cccnc12)c1ccccc1 [benzoxiquine] (10 µM)	0.116	97% (inactive)
CC(=O)OCC1=C(C(=O)O)N2C(=O)[C@@H](NC(=O)CS/C(=N/C(C)C)NC(C)C)[C@H]2SC1 [cefathiamidine] (10 µM)	0.162	92% (inactive)
c1ccc2c(c1)CCC[C@H]2Nc1nc2ccccc2[nH]1 (10 µM)	0.268	89% (inactive)
CC1=NN=C(c2ccc(N)cc2)c2cc3c(cc2C1)OCO3 (10 µM)	-0.0987	112% (inactive)
NC(=O)OCC(COC(N)=O)c1ccccc1 [felbamate] (10 µM)	-0.0125	99% (inactive)
CC(C)c1c2cc(-c3ccnc(N[C@H]4CC[C@H](NC5CCOCC5)CC4)n3)ccc2nn1C (0.833333 µM)	0.108	90.5% (inactive)
Cc1ccc(NC(=O)Nc2cc(C(F)(F)F)ccc2F)cc1Nc1ccc2c(c1)NC(=O)/C2=C\c1ccc[nH]1 (10 µM)	0.567	51.5% (active)
O=C1O[C@H](CO)[C@@H](O)[C@H](O)[C@H]1O [gluconolactone] (10 µM)	0.0736	98% (inactive)
C[C@@H]1C[C@H]2[C@@H]3CCC4=CC(=O)C=C[C@]4(C)[C@@]3(Cl)[C@@H](O)C[C@]2(C)[C@@]1(OC(=O)c1ccco1)C(=O)CCl (10 µM)	0.481	78% (inactive)
COc1cccc(CCc2ccccc2OCC(CN(C)C)OC(=O)CCC(=O)O)c1 (stereo not given) [sarpogrelate] (10 µM)	0.198	100% (inactive)
CCN(CC)CCNc1ccc(CO)c2sc3ccccc3c(=O)c12 [hycanthone] (0.833333 µM)	0.244	82% (inactive)
CCOC(=O)CSCCC1NC(C(=O)O)CS1 (stereo not given) [letosteine] (10 µM)	-0.0697	117% (inactive)
CS(=O)(=O)N1CCc2c(-c3cnc(N)nc3)nc(N3CCOCC3)nc21 (0.833333 µM)	0.0917	110% (inactive)
COc1cccc2c1C(=O)c1c(O)c3c(c(O)c1C2=O)C[C@@](O)(/C(CO)=N/NC(=O)CCCCCN1C(=O)C=CC1=O)C[C@@H]3O[C@H]1C[C@H](N)[C@H](O)[C@H](C)O1 [aldoxorubicin] (0.833333 µM)	-0.0766	109% (inactive)
O=C(Nc1cnn2ccc(N3CCC[C@@H]3c3cc(F)ccc3F)nc12)N1CC[C@H](O)C1 [larotrectinib] (10 µM)	-0.124	122% (inactive)
Cc1nc(C#Cc2ccnc(Cl)c2)c(C)n1-c1ccc(F)cc1 [basimglurant] (10 µM)	0.114	112% (inactive)
C=CCN1CCCC1CNC(=O)c1cc2nn[nH]c2cc1OC (stereo not given) [alizapride] (10 µM)	-0.124	121% (inactive)

Structure (SMILES)	morphology score [1]	SARS-CoV-2 infection rate [2]
CC(C)NC[C@@H](O)COc1ccccc1-n1cccc1 (racemic) [isamoltane] (10 µM)	-0.204	114% (inactive)
C=CCC1(CC(C)C)C(=O)NC(=O)NC1=O [butalbital] (10 µM)	-0.0632	117% (inactive)
CC(C)N(CCCNC(=O)Nc1ccc(C(C)(C)C)cc1)C[C@H]1O[C@@H](n2ccc3c(N)ncnc32)[C@H](O)[C@@H]1O (10 µM)	-0.157	108% (inactive)
C1=Cc2cccc(OCC3CNCCO3)c2C1 (stereo not given) [indeloxazine] (10 µM)	-0.319	106% (inactive)
Cc1[nH]c(/C=C2\C(=O)Nc3ccc(F)cc32)c(C)c1C(=O)NCCN1CCCC1 [toceranib] (0.833333 µM)	-0.0721	26% (active)
CCOC(=O)Nc1cc(-c2ccc(C)c(NS(C)(=O)=O)c2)nn2c(C)nnc12 [bromosporine] (10 µM)	-0.021	111% (inactive)
COc1ccc(-c2coc3cc(O)ccc3c2=O)cc1 [formononetin] (10 µM)	0.158	106% (inactive)
CCNCc1cc(C(C)(C)C)c(O)c(C(C)(C)C)c1 (10 µM)	0.195	99% (inactive)
C/C(=C\CNc1ncnc2[nH]cnc12)CO [zeatin] (10 µM)	-0.0215	106% (inactive)
CCN(CC)CCNC(=O)c1ccccc1I (10 µM)	0.221	91% (inactive)
O=C1[C@H](Cc2ccc(O)cc2)N2C(=O)CCN(C(=O)NCc3ccccc3)[C@H]2CN1Cc1cccc2ccccc12 (10 µM)	0.0761	93% (inactive)
CN(C)[C@@H]1C(O)=C(C(N)=O)C(=O)[C@@]2(O)C(O)=C3C(=O)c4c(O)ccc(Cl)c4[C@@H](O)[C@H]3C[C@@H]12 [demeclocycline] (10 µM)	0.0306	96% (inactive)
C[C@@H]1C(=O)O[C@H]2C[C@@]34[C@H]5C[C@@H](C(C)(C)C)[C@]36[C@@H](OC(=O)[C@@H]6O)O[C@@]4(C(=O)O5)[C@]21O [Ginkgolide A] (10 µM)	-0.0141	114% (inactive)
COc1ccc(-c2cc(=O)c3c(OC)c(OC)c(OC)c(OC)c3o2)cc1OC [nobiletin] (10 µM)	0.322	110% (inactive)
C[C@@H](Oc1ccc2[nH]nc(/C=C/c3cnn(CCO)c3)c2c1)c1c(Cl)cncc1Cl (10 µM)	-0.00865	120% (inactive)
COc1cccc(N(C)C(=S)Oc2ccc3c(c2)CCCC3)n1 [liranaftate] (10 µM)	0.341	94% (inactive)
CN(C)CCC=C1c2ccccc2C=Cc2ccccc21 [cyclobenzaprine] (10 µM)	0.228	78% (inactive)
CCCc1nc(C(C)(C)O)c(C(=O)O)n1Cc1ccc(-c2ccccc2-c2nnn[nH]2)cc1 [olmesartan] (10 µM)	0.0191	102% (inactive)
C[C@H](N)Cn1ccc2cc(F)c(Cl)cc21 (10 µM)	0.45	90.5% (inactive)
CCN(C(C)=O)c1cccc(-c2ccnc3c(C#N)cnn23)c1 (10 µM)	0.0588	98.5% (inactive)

— the supplement of paper PMC13380429
